± gives the standard deviation of the averaged measurements.
What was measured:
DLD1 [1] = assay: cell viability (CellTiter-Glo) relative to plate median (fraction of plate median); higher = more viable cells; settings: 5 µM; treatment time 24 h; reporter: 7TFP
Outline: (§1)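 Colorectal cancer lines with stably integrated lentiviral TCF/Wnt firefly luciferase reporters received library compounds at a final 5 µM, 24 h after seeding into 384-well plates, for a 24 h exposure. Reported figures are plate-median-normalised firefly luciferase or CellTiterGlo luminescence per well. They average two independent replicates.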

HCT116 = assay: as above; settings: 5 µM; treatment time 24 h; reporter: TCF4/Wnt
Outline: as §1

SW480 [2] = assay: as above; settings: 5 µM; treatment time 24 h; reporter: 7TFP
Outline: as §1

DLD1 [3] = assay: TCF/Wnt firefly luciferase reporter signal relative to plate median (fraction of plate median); higher = higher Wnt reporter signal; settings: 5 µM; treatment time 24 h; reporter: 7TFP
Outline: as §1

SW480 [4] = assay: as above; settings: 5 µM; treatment time 24 h; reporter: 7TFP
Outline: as §1

SMILES	cell viability (DLD1 [1])	cell viability (HCT116)	cell viability (SW480 [2])	TCF/Wnt firefly luciferase reporter signal (DLD1 [3])	TCF/Wnt firefly luciferase reporter signal (SW480 [4])
C[n+]1cccc(C(=O)[O-])c1	1.03 ± 0.021	0.938 ± 0.0085	1.01 ± 0.018	1.15 ± 0.071	1.11 ± 0.092
O=C(COc1ccc(Cl)cc1)N1CCN(Cc2ccc3c(c2)OCO3)CC1	0.9755 ± 0.0064	0.893 ± 0.03	1.035 ± 0.0071	0.865 ± 0.18	0.921 ± 0.018
O=C(O)c1cc2ccccc2[nH]1	0.968 ± 0.011	0.994 ± 0.08	1.04 ± 0.028	1.12	1.08 ± 0.021
CC1(C)C=Cc2cc3ccc(=O)oc3cc2O1	0.979 ± 0.087	1 ± 0.043	1.04 ± 0.042	1.21 ± 0.13	1.165 ± 0.0071
COc1cccc2c1C(=O)c1c(O)c3c(c(O)c1C2=O)C[C@@](O)(C(=O)CO)C[C@@H]3O[C@H]1C[C@H](N)[C@@H](O)[C@H](C)O1	1.03 ± 0.028	0.589 ± 0.19	1.11 ± 0.13	1.16 ± 0.014	0.727 ± 0.082
CCC(C)C(N)=O (stereo not given) [2-Methylbutyramide]	1.06 ± 0.028	1.05 ± 0.021	1.01 ± 0.018	1.16 ± 0.071	1.045 ± 0.0071
COC(=O)c1cc(O)c(=O)c2c(O)c(O)ccc2c1	0.982 ± 0.096	0.8955 ± 0.0021	0.997 ± 0.033	0.785 ± 0.037	0.951 ± 0.11
CC(=O)OCC(=O)[C@@]1(O)[C@@H](C)C[C@H]2[C@@H]3CCC4=CC(=O)C=C[C@]4(C)[C@@]3(F)[C@@H](O)C[C@@]21C	1.04 ± 0.014	1.17 ± 0.11	1 ± 0.026	0.989 ± 0.011	0.876 ± 0.14
Cc1ccc2c(Cl)cc(Cl)c(O)c2n1	1.01 ± 0.021	1.01 ± 0.15	1.07	1.06 ± 0.22	1.04 ± 0.067
CC(=O)NCCCCCC(=O)O	0.987 ± 0.047	1.01 ± 0.027	1.035 ± 0.0071	1.01 ± 0.068	1.04 ± 0.07
Cc1cc(O)c2c3c(ccc2c1)C(=O)c1c(O)cccc1C3=O [Tetrangulol]	1.02 ± 0.065	0.985 ± 0.018	0.972 ± 0.015	0.978 ± 0.023	0.974 ± 0.035
C=C(CC)C(=O)c1ccc(OCC(=O)O)c(Cl)c1Cl	1.01 ± 0.046	1.01 ± 0.046	1.03 ± 0.05	1.11 ± 0.11	1.095 ± 0.0071
COc1cc2occ(-c3ccccc3)c(=O)c2c(OC)c1C	0.982 ± 0.015	1 ± 0.025	0.958 ± 0.021	1.15 ± 0.16	1.12 ± 0.05
COc1cc2c(cc1OC)C1(O)C(=O)c3ccc(O)c(C(=O)O)c3OC1CO2 (stereo not given)	1.05 ± 0.035	1.04 ± 0.059	1.08 ± 0.014	0.9145 ± 0.005	0.984 ± 0.14
NC(C(=O)O)C(O)C(=O)O (stereo not drawn) [d,l-threo-3-HYDROXYASPARTIC ACID]	0.923 ± 0.036	1.09 ± 0.11	0.949 ± 0.044	1.14 ± 0.27	1.15 ± 0.064
CCC[C@@H]1C[C@@H](C(=O)N[C@@H]([C@H]2O[C@H](SC)[C@H](O)[C@@H](O)[C@H]2O)[C@H](C)Cl)N(C)C1	0.966 ± 0.15	1 ± 0.042	1.07 ± 0.057	0.907 ± 0.028	1.04 ± 0.028
CC1CCC(C(C)C)C(O)C1 (stereo not given)	1.05 ± 0.1	1.04	1.02 ± 0.066	1.09 ± 0.035	1.01 ± 0.09
CCN(CC)CCOc1ccc(C(=C(Cl)c2ccccc2)c2ccccc2)cc1	0.983 ± 0.019	0.971 ± 0.041	0.939 ± 0.073	0.914 ± 0.028	1.01 ± 0.27
CC(=O)c1oc(C)c2c1C(=O)c1cccc(O)c1C2=O [Bhimamycin B]	0.955 ± 0.019	1.01 ± 0.015	0.9505 ± 0.00071	1.02 ± 0.035	1.1 ± 0.028
CN[C@@H]1[C@H](O[C@H]2[C@H](O[C@H]3[C@H](O)[C@@H](O)[C@H](NC(=N)N)[C@@H](O)[C@@H]3NC(=N)N)O[C@@H](C)[C@]2(O)CO)O[C@@H](CO)[C@H](O)[C@H]1O	0.9855 ± 0.0078	1.13 ± 0.042	1.055 ± 0.0071	1.18 ± 0.071	1.11
O=C(O)c1nc2cc(Cl)c(Cl)cc2nc1O	0.95 ± 0.16	0.957 ± 0.046	1.03 ± 0.028	0.831 ± 0.0014	0.951 ± 0.098
C1CCN2C[C@@H]3C[C@@H](CN4CCCC[C@@H]34)[C@H]2C1	1.08 ± 0.12	1.04 ± 0.021	1.05 ± 0.021	1.16	0.948 ± 0.053
Cc1scc2c1N(C(=O)CN1CCN(C)CC1)c1ccccc1NC2=O	1.03 ± 0.073	1 ± 0.071	0.996 ± 0.034	0.984 ± 0.052	0.954 ± 0.04
CCOc1ccc2nc(S(N)(=O)=O)sc2c1	0.972 ± 0.054	0.896 ± 0.15	0.961 ± 0.014	0.704 ± 0.088	0.891 ± 0.091
CC1COc2c(N3CCN(C)CC3)c(F)cc3c(=O)c(C(=O)O)cn1c23 (stereo not given)	0.995 ± 0.05	1.04 ± 0.16	0.91 ± 0.0099	0.93 ± 0.075	1.01 ± 0.088
CCc1c(O)cc(C(C)CC)oc1=O (stereo not given) [Germicidin]	1.02 ± 0.014	0.92 ± 0.034	0.965 ± 0.05	0.946 ± 0.16	1.06 ± 0.09
OC1(c2ccc(Cl)c(C(F)(F)F)c2)CCN(CCCC(c2ccc(F)cc2)c2ccc(F)cc2)CC1	0.982 ± 0.14	1.08 ± 0.071	0.994 ± 0.023	1.1 ± 0.21	0.931 ± 0.092
O=C(Nc1ccc([N+](=O)[O-])cc1Cl)c1cc(Cl)ccc1O	0.764 ± 0.05	0.614 ± 0.13	0.779 ± 0.3	0.92 ± 0.064	0.964 ± 0.22
COc1cc2c(=O)c(-c3ccc4c(c3)OCO4)coc2c(OC)c1OC	1.05 ± 0.05	1.01 ± 0.073	1 ± 0.011	0.94 ± 0.05	0.922 ± 0.026
C=C1[C@H]2CC[C@@]3(C)[C@H](c4ccoc4)OC(=O)C[C@]13O[C@H]1C[C@H](O)C(C)(C)[C@H](CC(=O)OC)[C@]12C [3-DEOXY-3beta-HYDROXYANGOLENSIC ACID METHYL ESTER]	1.01 ± 0.061	0.958 ± 0.1	1.05 ± 0.11	1.06 ± 0.05	0.952 ± 0.035
